# The supplement of paper PMC5407854, “Inhibitor of ppGalNAc-T3-mediated O-glycosylation blocks cancer cell invasiveness and lowers FGF23 levels” (eLife, 2017)
# Whole data set: some 1,700 compounds, median “T2 sensor activation Q score (MG/GFP ratio z-score vs DMSO controls)” near 0.3, cut for the highest 2% near 1.9. The list comes from a sample in which the highest values are over-represented; it also holds similar structures and randomly drawn compounds.
# System: ppGalNAc-T2 sensor
# Test: T2 sensor activation Q score (MG/GFP ratio z-score vs DMSO controls) (SD units); higher = more sensor activation (inhibition of ppGalNAc-T2 glycosylation)
# Conditions: HEK293 sensor cells; 10 µM; 6 h
# Procedure: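 Cells were treated with compound at 10 uM for 6 h, then MG/GFP ratio was read by flow cytometry (10,000 cells per well, duplicate wells). Q = (R - R_neg)/SD_neg relative to DMSO vehicle controls; the signal rises when the glycosyltransferase is inhibited.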
row,SMILES,T2 sensor activation Q score
1,Nc1ccc(C(=O)Nc2cccc(N)c2)cc1,-0.5
2,O=C1C=CC(=O)N1c1ccc(I)cc1Cl,-0.45
3,c1ccc2[nH]c(-c3ccncc3)nc2c1,-1.1
4,CCCCCOc1ccc(N2C(=O)C(C)CNC2=S)cc1 (stereo not drawn),0.7
5,Cc1csc(NC(=O)c2ccc(C(=O)Nc3nc(C)cs3)cc2)n1,0.5
6,CC[C@]1(O)C[C@@H]2CN(CCc3c([nH]c4ccccc34)[C@@](C(=O)OC)(c3cc4c(cc3OC)N(C)[C@H]3[C@@](O)(C(=O)OC)[C@H](OC(C)=O)[C@]5(CC)C=CCN6CC[C@]43[C@@H]65)C2)C1,2.05
7,Cc1cc(N)c2cc(NC(=O)C=Cc3ccccc3Cl)ccc2n1,1.5
8,C=C(C)C(=O)Oc1ccc(N=Nc2ccc(C)cc2)ccc1=O,1.1
9,O=C(Nc1cccc(-c2nc3ccccc3[nH]2)c1)c1ccc(C(=O)Nc2cccc(-c3nc4ccccc4[nH]3)c2)cc1,3
10,O=[N+]([O-])c1cc(-c2cccnc2)n[nH]1,-0.35
11,O=c1[nH]cc(Cl)cc1Cl,0.5
12,Cc1cc(N2CCOCC2)nc(N2CCOCC2)n1,0.15
13,CC(=O)Nc1ccc(OC(=O)Oc2ccc(NC(C)=O)cc2)cc1,1.2
14,CC(C)=NNc1ncnc2nc[nH]c12,1.25
15,COc1ccc2c(c1)CCN1C2CCN2C(=O)CCC21 (stereo not drawn),0.9
16,Cc1cccc(C(O)C(O)c2cccc(C)n2)n1 (stereo not drawn),0.55
17,Cc1c(COC(=O)NC(C)C)c(COC(=O)NC(C)C)c2n1CS(=O)(=O)C2,-0.4
18,O=[N+]([O-])c1c(N2CCN(CCO)CC2)nc2ccccn12,0.7
19,CCOC(=O)c1csc(-c2ccc(COC(=O)c3ccccc3)o2)n1,-1
20,CC1CC(C)(C)C2=NCCN21 (stereo not drawn),1.3
21,c1ccc(-c2nc(-c3ccccn3)nc(-c3ccccn3)n2)nc1,-0.55

row,SMILES,T2 sensor activation Q score
1,COc1ccc(Nc2cc(Cl)ccc2C(=O)O)cn1,2.25
2,NC(=S)N/N=C\c1cc(-c2cccc(N)c2)ccn1,0
3,Nc1nc(SCc2ccccn2)c2ncn(C3OC(CO)C(O)C3O)c2n1 (stereo not drawn),-0.15
4,COC(=O)c1ccc(Cn2cnc3c(Cl)ncnc32)cc1,1.6
5,OC[C@@H]1CCC[C@H](n2cnc3c(=S)nc[nH]c32)O1,0.75
6,O=C(/C=C/c1cccnc1)/C=C/c1cccnc1,1.6
7,CCOC(=O)/C=C/c1nc(C(=O)OCC)c(C)c(=O)[nH]1,-0.1
8,Cc1cnc2c(N)cc(C)c(C)c2c1,1.15
9,Oc1ccc(Cc2ccccc2Cl)c(O)c1,1.95
10,CN1CCC=C(C(=O)N2c3ccccc3Sc3ccc(Cl)cc32)C1,0.25
11,O=c1ccc(Cl)n[nH]1,1.45
12,COC(=O)c1cc(C)[nH]c2c(C)cc3nc4ccccc4c3c12,0.65
13,Clc1nnc(NC2CCCCC2)c(Cl)c1Cl,0.15
14,CC(=O)Oc1c(C)c(OC(C)=O)c2c(c1C(C)=O)OC1CC(=O)C(C(C)=O)=C(O)C21C (stereo not drawn),-1.8
15,NC(=O)c1nc2c([nH]c1=O)CCCC2,-0.85
16,NNC(=O)Cc1cc(=O)[nH][nH]1,-0.7
17,Cc1cc2nc(-c3ccccn3)c(-c3ccccn3)nc2cc1C,2.4
18,CSc1ncc2[nH]c(C(O)c3ccccc3)nc2n1 (stereo not drawn),-0.45
19,Cc1ccc(C#CC(C)(O)C(C)(C)C)cn1 (stereo not drawn),-0.05
20,O=S1(=O)CCN(Cc2ccccn2)CC1,0.85
21,CCOC(=O)C(=O)C1C(=O)Nc2ccccc21 (stereo not drawn),1.15

row,SMILES,T2 sensor activation Q score
1,CC(=O)C1C=CC(C)(C(=O)O)C2C=C(C)C(=O)C(C)(O)C12 (stereo not drawn),0.2
2,Cc1cn(C2CC(O)C(CO)O2)c(=O)n(Cc2ccccc2)c1=O (stereo not drawn),0.85
3,O=C(Oc1ccccc1)N(c1ccccc1)c1ccccc1,0.35
4,O=c1nc(Oc2ccccc2)nc2ncccn12,1.9
5,CC(=O)OCC1OC(COC(C)=O)(c2ccc(C)cc2)C(OC(C)=O)C1OC(C)=O (stereo not drawn),0.15
6,CCOC(=O)C(C)c1c(C(=O)c2ccc(C)nc2)c2ccccc2n1C (stereo not drawn),0.9
7,C=C1SC(=Nc2c(C)cccc2Cl)N(C(=O)c2sc3ccccc3c2Cl)C12CCCCC2,1.1
8,Cc1ccc(S(=O)(=O)NNC(=O)C23CCC(CC2)C3)cc1,1.95
9,FC(F)(F)c1cccc(OCC2CNC(=S)O2)c1 (stereo not drawn),0.65
10,Oc1ccc(-c2nc3ccccc3s2)c(O)c1,0.2
11,Nc1ccc(N=Nc2ccccc2)c2ccccc12,-0.25
12,Cc1cccc2cc3cccc(C)c3nc12,0.3
13,CSc1nc(N)c(C(=O)Nc2ccc([N+](=O)[O-])cc2)s1,0.05
14,c1ccc2c(c1)nnn2-c1ccncc1,-0.1
15,OCc1nnn(-c2ccccc2)c1CO,0.8
16,Cc1c(Cl)cccc1NC(=O)CC1Sc2ccccc2NC1=O (stereo not drawn),2
17,Oc1ccc(Cc2ccc(Cl)cc2)c(O)c1,1.3
18,CCSc1nc(=S)cc(C)[nH]1,-0.1
19,COCC(=O)Oc1cc(-c2ccc(C)cc2C)c(OC(=O)COC)c(-c2ccc(C)cc2C)c1,0.9
20,CC1=CN2C(c3cccc([N+](=O)[O-])c3)=NON(c3ccc(C)cn3)C2C=C1 (stereo not drawn),0.85
21,c1ccc(-c2nnc3oc(-c4cccs4)nn23)cc1,-1.05
